Screens as filed in PubChem.
tim10-1 inh: growth inhibitors of tim10-1 mutant yeast. S. cerevisiae tim10-1 ts strain growth, BacTiter-Glo, 24 h. inhibition, % at 20 µM. actives 2.2% (n = 330,000);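 active = inhibition of at least 40%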;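 note: mutant grown at 25 °C; 0% = DMSO wells with yeast and 100% = wells holding no yeast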
tim23-1 inh: growth inhibitors of tim23-1 mutant yeast; S. cerevisiae tim23-1 growth, BacTiter-Glo luminescence, 24 h; inhibition, % at 20 µM; actives 1.3% (n = 330,000); AID 463212;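 active = growth inhibition of the mutant yeast at or above 50%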;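 note: temperature-sensitive mutant grown at 25 °C; plate controls were DMSO-treated mutant yeast for no effect and medium wells lacking yeast for full effect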
NALP3 yeast inh: inhibitors of NALP3 inflammasome in yeast; Yeast reconstituted NLRP3/ASC/caspase-1, beta-gal luminescence, 24 h; inhibition, % at 10 µM; actives 0.39% (n = 330,000);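 active = inhibition of 50% or more; inactive = inhibition below 50%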;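 note: plate controls were induced DMSO wells for no effect and uninduced yeast grown without galactose for full effect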
TIM10 inh: inhibits growth of TIM10 yeast strain | S. cerevisiae TIM10 strain growth, BacTiter-Glo luminescence, 24 h | inhibition, % at 10 µM | actives 1.4% (n = 330,000) | AID 463195;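 active = inhibition of 40% or more at the single tested concentration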;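 note: wild-type TIM10 isogenic control strain grown at permissive 25 °C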
Yeast superoxide: yeast age-related superoxide inhibition as caloric restriction mimetic | S. cerevisiae aged cells, superoxide DHE fluorescence; active compounds read low | superoxide response (% of plate mean), % at 10 µM | actives 0.18% (n = 330,000) | AID 2690;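 active = superoxide response under a set limit, about three screen SD below normal, cut at about 65% in these data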;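 note: yeast aged for seven days with compound at 30 °C before DHE staining; 100% = average MFI of all compound-treated wells on the plate with controls excluded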
tim10-1 confirm: tim10-1 yeast growth inhibition, confirmed. shares compounds with tim10-1 inh. S. cerevisiae tim10-1 ts strain growth, BacTiter-Glo, 24 h. inhibition, % at 20 µM. actives 56% (n = 7,400);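 active = inhibition of yeast growth at or above a set limit in either of two repeat tests at 20 µM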;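 note: tim10-1 mutant grown at permissive 25 °C to find synthetic lethal compounds; 0% = DMSO yeast wells and 100% = medium wells without yeast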
TIM10 conf: TIM10 yeast growth inhibition, confirmed; AID 463215; shares compounds with TIM10 inh; S. cerevisiae tim10 strain growth, BacTiter-Glo luminescence, 24 h; actives 63% (n = 4,600); inhibition, % at 10 µM;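 active = inhibition of yeast growth at or above a set limit in either of two replicates at 10 µM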;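 note: this counterscreen used the strain with wild-type TIM10; 0% = yeast with DMSO and 100% = medium wells lacking yeast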
tim23-1 conf: tim23-1 yeast growth inhibition, confirmed; shares compounds with tim23-1 inh; S. cerevisiae tim23-1 growth, BacTiter-Glo luminescence, 24 h; inhibition, % at 20 µM; actives 83% (n = 4,400);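 active = inhibition above about 39% in either of two replicate wells at 20 µM, limit read from the data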;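 note: temperature-sensitive tim23-1 mutant grown at 25 °C; 0% = DMSO wells with yeast and 100% = medium wells without yeast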
* marks the source's active call; other numbers are inactive results. The list is not random: actives were taken first. Their share in the collection is about 3.8%.

Screening CC(=O)NC1C(=O)N=C(SC(C)C(=O)Nc2cccc(Cl)c2)NC1=O (configuration not stated) returned tim10-1 inh 6, tim23-1 inh 13, NALP3 yeast inh 2, TIM10 inh -9 and Yeast superoxide 100.
Cc1sc(NC(=O)c2ccccc2)c(C(c2ccc(Cl)cc2)N2CCN(CCO)CC2)c1C (configuration not stated) was read as tim10-1 inh 42*, tim23-1 inh 52*, NALP3 yeast inh 7, TIM10 inh 30, Yeast superoxide 106, tim10-1 confirm 35* and tim23-1 conf 42*.
COc1ccc(C(=O)ON=C2CCN(c3ccc([N+](=O)[O-])cc3)CC2)cc1 was read as tim10-1 inh 58*, tim23-1 inh 54*, NALP3 yeast inh 22, TIM10 inh 64*, Yeast superoxide 134, tim10-1 confirm 48*, TIM10 conf 65* and tim23-1 conf 71*.
For CC(C)(C)c1cc(-c2nc(N)nc(N)n2)cc(C(C)(C)C)c1 the results were tim10-1 inh 51*, tim23-1 inh 64*, NALP3 yeast inh 12, TIM10 inh 42*, Yeast superoxide 95, tim10-1 confirm 49*, TIM10 conf -11 and tim23-1 conf 61*.
CCN(CC)c1ccc(/C=C/c2ccc3ccc(OC)cc3[n+]2CC)cc1 was read as tim10-1 inh 73*, tim23-1 inh 68*, NALP3 yeast inh 26, TIM10 inh 31, Yeast superoxide 109, tim10-1 confirm 68* and tim23-1 conf 58*.
`COc1ccccc1-n1cnc2cc(NCc3cccs3)ccc21` gave tim10-1 inh 45*, tim23-1 inh 56*, NALP3 yeast inh 18, TIM10 inh 45*, Yeast superoxide 91, tim10-1 confirm 27, TIM10 conf -18 and tim23-1 conf 71*.
Screening NC(=O)c1c(NC(=O)c2cccs2)sc2c1CCCCCC2 returned tim10-1 inh 46*, tim23-1 inh 59*, NALP3 yeast inh 25, TIM10 inh 23, Yeast superoxide 86, tim10-1 confirm 12 and tim23-1 conf 58*.
`COc1cccc(CC(=O)NN2C(=O)NC3(CCCCC3)C2=O)c1` gave tim10-1 inh -12, tim23-1 inh 1, NALP3 yeast inh 13, TIM10 inh 1 and Yeast superoxide 118.
For CCOC(=O)C1=C(C)N=C2SC(C(=O)OC)=CC(=O)N2C1c1ccc(F)cc1 (configuration not stated) the results were tim10-1 inh 75*, tim23-1 inh 86*, NALP3 yeast inh 34, TIM10 inh 77*, Yeast superoxide 94, tim10-1 confirm 81*, TIM10 conf 84* and tim23-1 conf 78*.
Screening CCOc1cc(OCC)cc(C(=O)NC(=S)Nc2cccc(C(F)(F)F)c2)c1 returned tim10-1 inh 2, tim23-1 inh 13, NALP3 yeast inh 20, TIM10 inh -27 and Yeast superoxide 98.
COCCN(CCOC)S(=O)(=O)c1ccc(C(=O)Nc2nnc(C3CC3)o2)cc1 was read as tim10-1 inh -9, tim23-1 inh 7, NALP3 yeast inh -9, TIM10 inh -5 and Yeast superoxide 81.
For NC(=S)N/N=C/c1coc2ccc(Cl)cc2c1=O the results were tim10-1 inh 54*, tim23-1 inh 82*, NALP3 yeast inh 15, TIM10 inh 22, Yeast superoxide 111, tim10-1 confirm 16 and tim23-1 conf 80*.
Screening O=C(NC(=S)NC1CCN(Cc2ccccc2)CC1)c1ccc(F)cc1 returned tim10-1 inh 3, tim23-1 inh 35, NALP3 yeast inh 29, TIM10 inh 0 and Yeast superoxide 103.
O=c1[nH]c(NCCCO)nc2c1C1(CCCC1)Cc1ccccc1-2 was read as tim10-1 inh 10, tim23-1 inh 14, NALP3 yeast inh 5, TIM10 inh 9 and Yeast superoxide 104.
Screening Cc1cccc(N2C(=O)/C(=C\c3ccc(OC(F)F)cc3)c3ccccc3C2=O)c1 returned tim10-1 inh 51*, tim23-1 inh 68*, NALP3 yeast inh -1, TIM10 inh 34, Yeast superoxide 99, tim10-1 confirm 25 and tim23-1 conf 58*.
